# Test results reported in the supplement of paper PMC8728848.
# The entries come from a sample that favours the strongest signals as a whole.
# B1: Spy0252 (Streptococcus pyogenes), Q9A1I9_STRP1 (protein)
# chain: MNMKKLASLAMLGASVLGLAACGGKSQKEAGASKSDTAKTEITWWAFPVFTQEKAEDGVGTYEKKLIAAFEKANPEIKVKLETIDFTSGPEKITTAIEAGTAPDVLFDAPGRIIQYGKNGKLADLNDLFTEEFTKDVNNDKLIQASKAGDTAYMYPISSAPFYMALNKKMLKDAGVLDLVKEGWTTDDFEKVLKALKDKGYNPGSFFANGQGGDQGPRAFFANLYSSHITDDKVTKYTTDDANSIKAMTKISNWIKDGLMMNGSQYDGSADIQNFANGQTSFTILWAPAQPGIQAKLLEASKVDYLEIPFPSDDGKPELEYLVNGFAVFNNKDEQKVAASKTFIQFIADDKEWGPKNVVRTGAFPVRTSYGDLYKDKRMEKIAEWTKFYSPYYNTIDGFAEMRTLWFPMVQAVSNGDEKPEDALKAFTEKANKTIKKTQ
# How the values were obtained:
# Experiment in all cases: glycan array binding signal (z-score within array); higher = stronger binding
# Conditions in all cases: glycan notation: IUPAC condensed, linker removed
# [1] = molecular target: Fuc(a1-2)Gal
# In short: (§1)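 The binding signal is a Z-score computed within each array. Data were drawn from 3228 arrays in the Consortium for Functional Glycomics database, restricted to those with a known protein sequence. Scores were averaged over arrays of the same protein sequence at different concentrations or buffers, and over linkers, and negative values can be taken as non-binding.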
# [2] = molecular target: Fuc(a1-2)Gal6S(b1-4)Glc
# In short: as §1
# [3] = molecular target: Fuc(a1-3)[Gal(b1-4)]GlcNAc(b1-2)Man(a1-6)[Gal(b1-4)GlcNAc(b1-2)Man(a1-3)]Man(b1-4)GlcNAc(b1-4)GlcNAc
# In short: as §1
# [4] = molecular target: Fuc(b1-3)GlcNAc
# In short: as §1
# [5] = molecular target: Gal(a1-3)Gal(b1-3)GlcNAc
# In short: as §1
# [6] = molecular target: Gal(a1-4)Gal(b1-4)GlcNAc
# In short: as §1
# [7] = molecular target: Gal(b1-3)GlcNAc(b1-3)Gal(b1-4)GlcNAc
# In short: as §1
# [8] = molecular target: Gal3S(b1-3)[Fuc(a1-4)]GlcNAc
# In short: as §1
# [9] = molecular target: Gal4S(b1-4)GlcNAc
# In short: as §1
# [10] = molecular target: Gal6S(b1-4)GlcNAc6S
# In short: as §1
# [11] = molecular target: GalNAc(a1-3)Gal
# In short: as §1
# [12] = molecular target: GalNAc(b1-3)Gal(a1-4)Gal(b1-4)GlcNAc(b1-3)Gal(b1-4)Glc
# In short: as §1
# [13] = molecular target: Glc(a1-4)Glc
# In short: as §1
# [14] = molecular target: GlcNAc(b1-3)[GlcNAc(b1-6)]GalNAc
# In short: as §1
# [15] = molecular target: GlcNAc3Prop(b1-4)GlcNAc
# In short: as §1
# [16] = molecular target: Kdn(a2-3)Gal(b1-3)GlcNAc
# In short: as §1
# [17] = molecular target: Man(a1-2)Man(a1-2)Man(a1-6)[Man(a1-3)]Man
# In short: as §1
# [18] = molecular target: Man(a1-3)[Man(a1-6)]Man
# In short: as §1
# [19] = molecular target: Man(a1-3)[Man(a1-6)]Man(a1-6)[Man(a1-2)Man(a1-3)]Man(b1-4)GlcNAc(b1-4)GlcNAc
# In short: as §1
# [20] = molecular target: Man(a1-3)[Man(a1-6)]Man(a1-6)[Man(a1-3)]Man(b1-4)GlcNAc(b1-4)GlcNAc
# In short: as §1
# [21] = molecular target: Man(a1-6)Man
# In short: as §1
# [22] = molecular target: Neu5Ac(a2-3)Gal(b1-3)GalNAc(b1-4)[Neu5Ac(a2-3)]Gal(b1-4)Glc
# In short: as §1
# [23] = molecular target: Neu5Ac(a2-3)Gal(b1-3)GlcNAc(b1-3)Gal(b1-3)GlcNAc
# In short: as §1
# [24] = molecular target: Neu5Ac(a2-3)Gal(b1-3)[Fuc(a1-4)]GlcNAc
# In short: as §1
# [25] = molecular target: Neu5Ac(a2-3)Gal(b1-3)[Neu5Ac(a2-3)Gal(b1-4)]GlcNAc
# In short: as §1
# [26] = molecular target: Neu5Ac(a2-3)Gal(b1-3)[Neu5Ac(a2-6)]GalNAc
# In short: as §1
# [27] = molecular target: Neu5Ac(a2-3)Gal(b1-4)Glc
# In short: as §1
# [28] = molecular target: Neu5Ac(a2-3)Gal(b1-4)GlcNAc(b1-2)Man(a1-3)[Neu5Ac(a2-6)Gal(b1-4)GlcNAc(b1-2)Man(a1-6)]Man(b1-4)GlcNAc(b1-4)GlcNAc
# In short: as §1
# [29] = molecular target: Neu5Ac(a2-3)Gal(b1-4)GlcNAc(b1-3)Gal(b1-4)[Fuc(a1-3)]GlcNAc
# In short: as §1
# [30] = molecular target: Neu5Ac(a2-3)Gal(b1-4)GlcNAc6S
# In short: as §1
# [31] = molecular target: Neu5Ac(a2-3)Gal(b1-4)[Fuc(a1-3)]GlcNAc(b1-6)[Neu5Ac(a2-3)Gal(b1-3)]GalNAc
# In short: as §1
# [32] = molecular target: Neu5Ac(a2-3)Gal(b1-4)[Fuc(a1-3)]GlcNAc6S
# In short: as §1
# [33] = molecular target: Neu5Ac(a2-3)[GalNAc(b1-4)]Gal(b1-4)Glc
# In short: as §1
# [34] = molecular target: Neu5Ac(a2-6)Gal(b1-4)GlcNAc(b1-2)Man(a1-6)Man(b1-4)GlcNAc(b1-4)GlcNAc
# In short: as §1
# [35] = molecular target: Neu5Ac(a2-6)Gal(b1-4)GlcNAc(b1-2)Man(a1-6)[Man(a1-3)]Man(b1-4)GlcNAc(b1-4)GlcNAc
# In short: as §1
# [36] = molecular target: Neu5Ac(a2-8)Neu5Ac(a2-3)Gal(b1-4)Glc
# In short: as §1
# [37] = molecular target: Neu5Ac(a2-8)Neu5Ac(a2-8)Neu5Ac(a2-3)Gal(b1-4)Glc
# In short: as §1
# [38] = molecular target: Neu5Ac9Ac(a2-6)Gal(b1-4)GlcNAc
# In short: as §1
# [39] = molecular target: Neu5Gc(a2-3)Gal(b1-4)Glc
# In short: as §1
binder,measurement,setting,value
B1,glycan array binding signal (z-score),[1],-0.143
same,glycan array binding signal (z-score),[2],-0.255
same,glycan array binding signal (z-score),[3],-0.236
same,glycan array binding signal (z-score),[4],-0.263
same,glycan array binding signal (z-score),[5],-0.267
same,glycan array binding signal (z-score),[6],-0.203
same,glycan array binding signal (z-score),[7],-0.267
same,glycan array binding signal (z-score),[8],-0.259
same,glycan array binding signal (z-score),[9],-0.249
same,glycan array binding signal (z-score),[10],-0.268
same,glycan array binding signal (z-score),[11],-0.212
same,glycan array binding signal (z-score),[12],5.38
same,glycan array binding signal (z-score),[13],0.228
same,glycan array binding signal (z-score),[14],-0.259
same,glycan array binding signal (z-score),[15],0.218
same,glycan array binding signal (z-score),[16],-0.248
same,glycan array binding signal (z-score),[17],-0.258
same,glycan array binding signal (z-score),[18],-0.267
same,glycan array binding signal (z-score),[19],-0.273
same,glycan array binding signal (z-score),[20],-0.271
same,glycan array binding signal (z-score),[21],-0.283
same,glycan array binding signal (z-score),[22],-0.256
same,glycan array binding signal (z-score),[23],-0.195
same,glycan array binding signal (z-score),[24],-0.279
same,glycan array binding signal (z-score),[25],-0.223
same,glycan array binding signal (z-score),[26],-0.085
same,glycan array binding signal (z-score),[27],5.54
same,glycan array binding signal (z-score),[28],-0.259
same,glycan array binding signal (z-score),[29],6.21
same,glycan array binding signal (z-score),[30],-0.268
same,glycan array binding signal (z-score),[31],-0.157
same,glycan array binding signal (z-score),[32],-0.278
same,glycan array binding signal (z-score),[33],-0.266
same,glycan array binding signal (z-score),[34],-0.277
same,glycan array binding signal (z-score),[35],-0.26
same,glycan array binding signal (z-score),[36],7.23
same,glycan array binding signal (z-score),[37],7.09
same,glycan array binding signal (z-score),[38],-0.248
same,glycan array binding signal (z-score),[39],5.2
